Unmarked numbers belong to inactive results.
Tested on: Vero E6 infected with SARS-CoV-2
Assay: inhibition of SARS-CoV-2 cytopathic effect; higher = more antiviral protection, active = above 15
Details: 48 h

SMILES	inhibition of SARS-CoV-2 cytopathic effect (1 nM)	inhibition of SARS-CoV-2 cytopathic effect (8.33 nM)	inhibition of SARS-CoV-2 cytopathic effect (100 nM)	inhibition of SARS-CoV-2 cytopathic effect (833.33 nM)	inhibition of SARS-CoV-2 cytopathic effect (10000 nM)
COCCOCCOc1ccc(C2=N[C@@](C)(C(=O)O)CS2)c(O)c1	-1.16%	1.76%	1.19%	1.75%	2.16%
Cc1nnc(NS(=O)(=O)c2ccc(N)cc2)s1 [sulfamethizole]	3.32%	0.33%	0.51%	1.2%	3.18%
CC(=O)Nc1cccc(Nc2ncnc(N3CCC(OCc4ccc(OC(F)(F)F)cc4)CC3)n2)c1C	0.94%	-3.45%	-5.16%	-2.26%	1.6%
O=C(c1ccc(F)cc1)C1CCN(CCn2c(=O)[nH]c3ccccc3c2=O)CC1 [ketanserin]	1.58%	-0.51%	-0.25%	2%	-1.33%
CN(C)CCCn1cc(C2=C(c3c[nH]c4ccccc34)C(=O)NC2=O)c2ccccc21	2.56%	1.35%	1.36%	0.57%	13.2%
O=C1C(Cl)=C(NCCN2CCOCC2)C(=O)c2ncccc21	-0.37%	1.19%	1.71%	6%	-17.2%
COC(=O)Nc1ccc(-c2nc(N3CCOCC3)c3cnn(C4CCN(Cc5cccnc5)CC4)c3n2)cc1	-4.18%	-1.95%	3.87%	-4.82%	-2.6%
N#Cc1c(N)nc(SCC(N)=O)c(C#N)c1-c1ccc(OCC2CC2)cc1	4.36%	2.85%	2.51%	10.1%	12.1%
CN(N=O)C(=O)N[C@@H](C=O)[C@@H](O)[C@H](O)[C@H](O)CO [streptozotocin]	-2.28%	-2.25%	2.59%	1%	3.27%
NC(N)=Nc1nc(CSCC/C(N)=N/S(N)(=O)=O)cs1 [famotidine]	-4.18%	-3.04%	2.88%	4.59%	-0.5%
Cc1cc(Nc2cc(CN3CCOCC3)c3nc(C)c(Cc4ccc(Cl)cc4F)n3n2)n[nH]1	-0.17%	1%	-1.28%	-6.68%	-11.6%
NC(=S)N/N=C/c1ccncc1 [perchlozone]	2.2%	1.74%	0.96%	2.38%	3.63%
CCC(=O)NC[C@H](Cc1ccc(OCCc2nc(-c3ccccc3)oc2C)cc1)N/C(C)=C\C(=O)c1ccc(C(F)(F)F)cc1	-1.03%	0.69%	0.66%	1.86%	5.34%
CC(SC(=O)c1cccs1)C(=O)NCC(=O)O (stereo not given) [stepronin]	2.01%	-0.48%	1.48%	0.5%	-1.74%
COc1cccc2c1C(=O)c1c(O)c3c(c(O)c1C2=O)C[C@@](O)(C(=O)CO)C[C@@H]3O[C@H]1C[C@H](N)[C@H](O[C@@H]2CCCCO2)[C@H](C)O1 [pirarubicin]	-1.57%	-0.32%	-0.19%	-1.24%	-2.07%
C=C[C@@H]1C[C@]1(NC(=O)[C@@H]1C[C@@H](Oc2ncc(OC)c3ccc(Cl)cc23)CN1C(=O)[C@@H](NC(=O)OC(C)(C)C)C(C)(C)C)C(=O)NS(=O)(=O)C1CC1 [asunaprevir]	-0.2%	0.38%	3.96%	2.81%	-1.88%
CCC1(c2c[nH]cn2)Cc2ccccc2C1 [atipamezole]	0.76%	2.54%	0.58%	2.4%	1.28%
Cc1[nH]c2ccccc2c1CCNC(=O)c1cccs1	-3.95%	-2.61%	-2.69%	1.32%	16% (active)
Cc1cc(C)cc(OCC2CNC(=O)O2)c1 (stereo not given) [metaxalone]	-1.78%	-2.7%	-1.26%	1.04%	-0.42%
C[C@]12CCC(=O)C=C1CC[C@@H]1[C@@H]2[C@@H](O)C[C@@]2(C)[C@H]1CC[C@]2(O)C(=O)COP(=O)(O)O [hydrocortisone-phosphate]	1.12%	3.34%	2.4%	2.84%	1.11%
C[C@H]1CO[C@@H]2Cn3cc(C(=O)NCc4ccc(F)cc4F)c(=O)c(O)c3C(=O)N12	0%	1.03%	1.79%	1.33%	-0.84%

SMILES	inhibition of SARS-CoV-2 cytopathic effect (1 nM)	inhibition of SARS-CoV-2 cytopathic effect (8.33 nM)	inhibition of SARS-CoV-2 cytopathic effect (100 nM)	inhibition of SARS-CoV-2 cytopathic effect (833.33 nM)	inhibition of SARS-CoV-2 cytopathic effect (10000 nM)
COc1ccc2c(c1OC)C(=O)O[C@@H]2[C@H]1c2c(cc3c(c2OC)OCO3)CCN1C [noscapine]	-3%	0.3%	-0.27%	-0.71%	-2.79%
Cc1c(C)c2c(c(C)c1O)CCC(C)(C(=O)O)O2 (stereo not given) [trolox]	4.59%	3.64%	1.16%	6.02%	2.14%
COc1ccc(S(=O)(=O)Nc2c(C)cc(C)cc2C)cc1	0.3%	-0.36%	2.29%	2.21%	0.94%
Cc1ccc(CNc2ncnc3ccc(-c4ccc(CO)o4)cc23)o1	-1.31%	0.26%	0.15%	-0.45%	1.88%
CCCOc1ccc2c(c1)CC[C@@H]1[C@@H]2CC[C@]2(C)[C@@H](OC)CC[C@@H]12 [promestriene]	-1.76%	-1.33%	-0.65%	-2.33%	-2.79%
NCCc1c[nH]c2ccc(O)cc12 [serotonin]	-0.73%	-0.57%	2.41%	2.28%	0.37%
O=C1NCCc2[nH]c(-c3ccncc3)cc21	-0.31%	-0.69%	-1%	-0.56%	-3.45%
c1cc(-c2sc(-c3ccncc3)c(-c3ccncc3)c2-c2ccncc2)ccn1	-1.78%	-0.14%	-3.51%	-4.39%	-5.36%
O=C(O)CCc1c[nH]c2ccccc12	0.05%	-0.38%	-1.18%	-0.72%	-0.06%
N#CC(Cc1ccc(O)cc1)c1ccc(O)cc1 (stereo not given) [diarylpropionitrile]	-1.07%	1.57%	-1.11%	-3.56%	-1.54%
CN1[C@@H]2CC[C@H]1C[C@@H](OC(=O)c1cc(Cl)cc(Cl)c1)C2 [bemesetron]	-0.2%	0.56%	0.85%	0.1%	2.26%
CC(=O)NCCCS(=O)(=O)O [acamprosate]	-2.95%	1.47%	-2.01%	-3.15%	-1.78%
CCNCc1cc(C(C)(C)C)c(O)c(C(C)(C)C)c1	1.75%	-0.5%	1.78%	0.46%	1.14%
O=C(O)[C@H](O)[C@@H](O)[C@H](O[C@@H]1O[C@H](CO)[C@H](O)[C@H](O)[C@H]1O)[C@H](O)CO [maltobionic-acid]	-0.69%	-2.72%	-1.55%	-3.61%	-1.2%
O=C(Nc1ccc([N+](=O)[O-])cc1O)Nc1ccccc1Br	0.2%	-0.25%	-0.6%	0.15%	-2.06%
C[C@@H](N)c1ccc(C(=O)Nc2ccnc3[nH]ccc23)cc1	0.69%	-1.06%	0.35%	-5.51%	-13.4%
N#C/C(=C\c1ccc(O)c(O)c1)C(=O)NCCCCc1ccccc1	0.51%	1.37%	1.91%	0.14%	-0.03%
CS(=O)(=O)c1ccc(Cn2c3c(c4cc(F)cc(F)c42)CCCC3CC(=O)O)cc1 (stereo not given)	0.13%	-0.29%	-0.12%	1.36%	-1.55%
CC1=C(/C=C/C(C)=C/C=C/C(C)=C/C=O)C(C)(C)CCC1 [retinaldehyde]	-0.27%	1.56%	3.22%	6.75%	10.4%
C[C@H](N[C@@H](CCc1ccccc1)C(=O)O)C(=O)N1Cc2ccccc2C[C@H]1C(=O)O [quinaprilat]	-0.56%	-0.93%	-1.42%	-0.25%	0.11%

Reference: the supplement of paper PMC13380429
